A short description of test [1]: rapamycin-like changes in RPL19A-GFP expression – cell-based, S. cerevisiae, multiplex flow cytometry, primary screen (AID 1862; in the data active = percent of DMSO control GFP below about 86%;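 also: lower values mimic rapamycin by blocking the RPL19A rise seen in DMSO cells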). Particulars: S. cerevisiae RPL19A-GFP strain, flow cytometry fluorescence, 3 h; at 10 µM; stronger effect = lower value.
The nature of test [2]: TOR pathway GLN3 branch reporter MEP2-GFP changes – S. cerevisiae, multiplex flow cytometry, primary screen (AID 1867;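 active = GFP response, as percent of the DMSO control, above the screen-wide mean plus 3 SD, about 139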;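 also: median GFP channel fluorescence of barcode-gated MEP2-GFP cells measured by flow cytometry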). Particulars: S. cerevisiae MEP2-GFP strain, 3 h, at 10 µM, stronger effect = higher value, 100% means same as DMSO wells.
Test [3] is described as follows: TOR pathway RTG branch CIT2 reporter changes – S. cerevisiae, GFP fusion, multiplex flow cytometry, primary screen (AID 1870;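 active = percent response above a set limit, the screen-wide mean plus 3 SD, cut at about 130% in these data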;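 also: barcoded CIT2-GFP strain pooled with four other GFP strains with rapamycin as positive control; median GFP fluorescence per well over plate mean of DMSO wells so 100% = DMSO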). Particulars: S. cerevisiae CIT2-GFP expression, 3 h, at 10 µM, stronger effect = higher value.
Test [4] in a line: TOR pathway LAP4-GFP level changes – S. cerevisiae, multiplex flow cytometry, primary screen (AID 1873). Particulars: S. cerevisiae LAP4-GFP expression, 3 h, at 10 µM, stronger effect = higher value.
A short description of test [5]: yeast AGP1-GFP level changes, GLN3 branch – cell-based, multiplex flow cytometry, S. cerevisiae, primary screen (AID 1887;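 active = GFP signal above the screen-wide mean plus 3 SD, that is over about 124.5% of the solvent control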;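 also: AGP1-GFP fusion strain of S. cerevisiae within a five-strain barcoded multiplex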). Particulars: 3 h, at 10 µM, stronger effect = higher value.
The nature of test [6]: reduced mouse 2C T cell binding to pMHC/ICAM-1 vesicles – MLPCN validation set, flow cytometry, LFA-1/ICAM-1 modulator project, pilot screen (AID 2523;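 active = response below a set limit, under 55% cells CD8-positive and vesicle-bound, and CD8 cells' 90th-percentile brightness under 279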;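 as to vesicle binding response: mean PE anti-B7-1 fluorescence of CD8+ cells relative to row control; 100% = QL9-loaded vesicles with DMSO vehicle in the same plate row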). Particulars: 2C mouse CD8+ T cells, at 7 µM, stronger effect = lower value; double positive events: measured here: CD8+/vesicle+ event percentage.
Test [7] addresses Integrin beta-1 (Homo sapiens) + Integrin alpha-4 (Homo sapiens) (UniProt P13612+P05556). Briefly: alpha4beta1 integrin LIBS antibody binding reduction – U937 cells, HUTS-21 mAb, flow cytometry, validation set, VLA-4 allosteric modulator project, pilot screen (AID 2674;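 active = inhibition above 50%, about 3 SD of the validation set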;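 also: antibody binding induced by the VLA-4 ligand LDV present at three times its Kd; 0% = LDV ligand with antibody and no compound and 100% = antibody without LDV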). The settings on record: HUTS-21 LIBS mAb binding, at 6.7 µM, stronger effect = higher value, binding induced by LDV ligand.

A short description of test [8]: calorie-restriction mimetic ROS inhibitors, yeast – validation compound set, pilot screen (AID 2706;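 active = superoxide response below 65% of plate, a cut near 3 SD across the whole screen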;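 also: yeast exposed to compound for one week at 30 degrees C before staining; 100% = mean of all compound wells on the same plate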). The settings on record: S. cerevisiae aging, superoxide DHE fluorescence; at 10 µM, stronger effect = lower value.
In test [9] the target is Beta-adrenergic receptor kinase 1 (Homo sapiens) (UniProt P25098). Description: GRK2 binders displacing RNA aptamer, biochemical, validation, human GRK2, bead flow cytometry (AID 488806;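 active = aptamer binding inhibition above 30%, about 3 SD of noise from non-fluorescent compounds; inactive = inhibition at or below 30%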). The settings on record: bead-bound GRK2, FAM-aptamer displacement, at 10 µM, stronger effect = higher value.
Sequence of Beta-adrenergic receptor kinase 1 (Homo sapiens) (P25098 whole entry, looked up): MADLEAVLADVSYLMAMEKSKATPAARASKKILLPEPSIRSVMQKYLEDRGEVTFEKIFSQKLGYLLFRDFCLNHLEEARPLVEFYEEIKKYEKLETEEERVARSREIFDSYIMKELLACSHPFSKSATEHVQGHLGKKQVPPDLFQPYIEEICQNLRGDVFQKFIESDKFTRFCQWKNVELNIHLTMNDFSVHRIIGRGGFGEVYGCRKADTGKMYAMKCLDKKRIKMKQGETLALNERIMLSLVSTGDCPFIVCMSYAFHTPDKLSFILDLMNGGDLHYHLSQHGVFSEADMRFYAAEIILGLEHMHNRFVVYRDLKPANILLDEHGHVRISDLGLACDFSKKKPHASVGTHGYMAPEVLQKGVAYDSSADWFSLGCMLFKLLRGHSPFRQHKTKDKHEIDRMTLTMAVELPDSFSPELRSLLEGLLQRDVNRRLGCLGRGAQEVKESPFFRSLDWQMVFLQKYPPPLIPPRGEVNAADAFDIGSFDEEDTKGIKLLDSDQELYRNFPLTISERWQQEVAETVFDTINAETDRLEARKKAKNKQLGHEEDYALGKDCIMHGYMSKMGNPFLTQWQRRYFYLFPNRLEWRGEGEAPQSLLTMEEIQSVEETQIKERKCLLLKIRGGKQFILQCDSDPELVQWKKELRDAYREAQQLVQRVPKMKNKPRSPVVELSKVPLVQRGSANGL
The target of test [10] is AP-2 complex subunit beta (Homo sapiens) (UniProt P63010). Briefly: beta-arrestin/AP2 interaction blockers – biochemical, validation set, GST-AP2 beads, flow cytometry, pilot screen (AID 504541;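 active = inhibition above 54%, about 3 SD of non-fluorescent compounds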;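 also: AP2 carries R879A mutation and is captured from E. coli lysate; bead-bound FITC arrestin peptide fluorescence measuring arrestin peptide binding to AP2; 0% = DMSO wells and 100% = excess unlabeled arrestin peptide control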). The settings on record: FITC arrestin peptide, at 10 µM, stronger effect = higher value, AP2 beta2 appendage fragment, R879A mutant.
Sequence of AP-2 complex subunit beta (Homo sapiens) (P63010 whole entry, looked up, the tested form may be a part, one chain of several): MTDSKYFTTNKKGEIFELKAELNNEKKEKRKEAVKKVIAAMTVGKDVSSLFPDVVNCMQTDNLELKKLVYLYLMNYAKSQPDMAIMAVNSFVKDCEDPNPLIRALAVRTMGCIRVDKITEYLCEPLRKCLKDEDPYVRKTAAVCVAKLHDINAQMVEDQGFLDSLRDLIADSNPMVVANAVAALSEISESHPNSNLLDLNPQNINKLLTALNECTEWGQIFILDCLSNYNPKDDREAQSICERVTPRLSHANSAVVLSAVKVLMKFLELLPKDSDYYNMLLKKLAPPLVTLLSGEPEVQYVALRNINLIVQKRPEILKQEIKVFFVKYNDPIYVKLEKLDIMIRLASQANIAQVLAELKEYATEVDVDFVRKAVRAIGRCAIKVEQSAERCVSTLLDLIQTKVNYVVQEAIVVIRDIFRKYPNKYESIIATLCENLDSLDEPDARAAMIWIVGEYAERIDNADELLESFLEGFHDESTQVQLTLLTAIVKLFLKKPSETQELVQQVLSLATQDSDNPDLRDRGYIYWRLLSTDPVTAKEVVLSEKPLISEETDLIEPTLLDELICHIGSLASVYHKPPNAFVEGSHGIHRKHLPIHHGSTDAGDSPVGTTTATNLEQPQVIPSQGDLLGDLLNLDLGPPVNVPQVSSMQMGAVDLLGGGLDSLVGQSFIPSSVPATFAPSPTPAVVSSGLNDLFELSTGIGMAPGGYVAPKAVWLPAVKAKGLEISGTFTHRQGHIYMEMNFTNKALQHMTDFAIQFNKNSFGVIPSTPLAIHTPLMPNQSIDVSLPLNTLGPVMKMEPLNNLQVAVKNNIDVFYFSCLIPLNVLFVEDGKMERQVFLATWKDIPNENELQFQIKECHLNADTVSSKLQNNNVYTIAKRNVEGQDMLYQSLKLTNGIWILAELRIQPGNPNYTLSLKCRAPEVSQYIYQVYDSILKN
Test [11] can be described thus: cytosolic pH regulators acting via V-ATPase – S. cerevisiae, pHLuorin, HTS validation (AID 504600; in the data active = response above about 15%;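 also: plate controls were DMSO for no effect and reference compound for full effect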). The settings on record: V-ATPase proton transport, at 10 µM, stronger effect = higher value.
The subject of test [12] is anti-desmoglein-3 scFv antibody binding to human DSG3. Briefly: blockers of pathogenic pemphigus antibody–desmoglein-3 binding – biochemical, validation compound set, bead-based, flow cytometry, pilot screen (AID 588368;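 active = binding below the plate cutoff, the plate median minus 3 SD, with a reading above zero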;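 also: signal is the median channel fluorescence of bead-bound GFP antibody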). The settings on record: Protein G beads, DSG3-Fc, scFv-GFP binding, at 10 µM, stronger effect = lower value.
Test [13] in a line: Nile Red efflux blockade in pump-expressing yeast – validation compound set, multiplex, phenotypic, pilot screen (AID 588506;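 active = efflux inhibition above 0.42, the validation set average plus 4 SD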;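 also: Nile Red retained in cells so higher fluorescence means more efflux inhibition; 0 = negative control wells and 1 = enniatin B 25 µM full block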). Particulars: S. cerevisiae pump-expressing triplex, Nile Red efflux flow cytometry; at 10 µM; stronger effect = higher value; the pumps come from Candida albicans.
In test [14] the target is ATP-binding cassette sub-family B member 6 (Homo sapiens) (UniProt Q9NP58). Briefly: blockers of ABCB6-driven porphyrin uptake – K562-ABCB6 cells, flow cytometry, validation set, pilot screen (AID 588550;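 active = inhibition above the screen-wide mean plus 3 SD, about 51%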;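 also: 0% = DMSO wells and 100% = benzethonium chloride 70 µM positive control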). Particulars: K562-ABCB6 porphyrin accumulation, 1 h, at 10 µM, stronger effect = higher value.
Sequence of ATP-binding cassette sub-family B member 6 (Homo sapiens) (Q9NP58 whole entry, looked up): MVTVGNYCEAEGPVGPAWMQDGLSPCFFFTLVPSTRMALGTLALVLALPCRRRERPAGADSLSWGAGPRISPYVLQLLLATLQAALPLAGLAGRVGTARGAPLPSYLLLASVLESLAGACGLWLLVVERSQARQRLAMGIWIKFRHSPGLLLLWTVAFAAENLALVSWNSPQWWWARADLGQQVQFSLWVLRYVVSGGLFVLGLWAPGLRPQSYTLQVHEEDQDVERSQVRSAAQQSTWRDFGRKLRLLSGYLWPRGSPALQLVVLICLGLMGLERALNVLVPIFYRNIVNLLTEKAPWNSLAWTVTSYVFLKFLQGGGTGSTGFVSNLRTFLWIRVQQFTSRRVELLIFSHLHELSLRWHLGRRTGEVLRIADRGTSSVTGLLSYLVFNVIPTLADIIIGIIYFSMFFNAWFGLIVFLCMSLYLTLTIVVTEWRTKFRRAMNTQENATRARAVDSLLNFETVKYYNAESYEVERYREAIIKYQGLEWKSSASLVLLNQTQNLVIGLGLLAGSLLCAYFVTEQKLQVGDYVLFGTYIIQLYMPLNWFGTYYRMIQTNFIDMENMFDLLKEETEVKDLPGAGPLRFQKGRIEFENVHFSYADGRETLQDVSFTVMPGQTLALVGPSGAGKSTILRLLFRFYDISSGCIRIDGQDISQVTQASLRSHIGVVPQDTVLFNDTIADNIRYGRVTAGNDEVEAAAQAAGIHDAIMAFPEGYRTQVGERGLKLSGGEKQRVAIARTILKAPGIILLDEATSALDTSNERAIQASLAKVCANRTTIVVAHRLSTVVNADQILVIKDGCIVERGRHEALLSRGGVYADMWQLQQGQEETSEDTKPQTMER
The nature of test [15]: AML differentiation inducers, ER-HoxA9 marrow cells – cell-based, GFP/MAC1 double positive, flow cytometry, validation set, primary screen (AID 588685;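 active = differentiation response of at least 50%, scaled between solvent and reference control, from cells with both markers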;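 also: compound exposure lasts four days before antibody staining and flow analysis; 0% = DMSO wells and 100% = 5 µM fulvestrant positive control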). Particulars: stronger effect = higher value, normalized: vehicle 0, fulvestrant 100.

Results filed as inconclusive are left out. Activity calls are given as the source filed them.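 The calls were made as follows, unless noted: active = GFP signal, as percent of the solvent control, above the screen mean plus 3 SD, about 149; inconclusive = no reading because the compound's own fluorescence upset strain identification; inactive = the rest.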

Sequence of Integrin beta-1 (Homo sapiens) + Integrin alpha-4 (Homo sapiens) (P05556 whole entry, looked up): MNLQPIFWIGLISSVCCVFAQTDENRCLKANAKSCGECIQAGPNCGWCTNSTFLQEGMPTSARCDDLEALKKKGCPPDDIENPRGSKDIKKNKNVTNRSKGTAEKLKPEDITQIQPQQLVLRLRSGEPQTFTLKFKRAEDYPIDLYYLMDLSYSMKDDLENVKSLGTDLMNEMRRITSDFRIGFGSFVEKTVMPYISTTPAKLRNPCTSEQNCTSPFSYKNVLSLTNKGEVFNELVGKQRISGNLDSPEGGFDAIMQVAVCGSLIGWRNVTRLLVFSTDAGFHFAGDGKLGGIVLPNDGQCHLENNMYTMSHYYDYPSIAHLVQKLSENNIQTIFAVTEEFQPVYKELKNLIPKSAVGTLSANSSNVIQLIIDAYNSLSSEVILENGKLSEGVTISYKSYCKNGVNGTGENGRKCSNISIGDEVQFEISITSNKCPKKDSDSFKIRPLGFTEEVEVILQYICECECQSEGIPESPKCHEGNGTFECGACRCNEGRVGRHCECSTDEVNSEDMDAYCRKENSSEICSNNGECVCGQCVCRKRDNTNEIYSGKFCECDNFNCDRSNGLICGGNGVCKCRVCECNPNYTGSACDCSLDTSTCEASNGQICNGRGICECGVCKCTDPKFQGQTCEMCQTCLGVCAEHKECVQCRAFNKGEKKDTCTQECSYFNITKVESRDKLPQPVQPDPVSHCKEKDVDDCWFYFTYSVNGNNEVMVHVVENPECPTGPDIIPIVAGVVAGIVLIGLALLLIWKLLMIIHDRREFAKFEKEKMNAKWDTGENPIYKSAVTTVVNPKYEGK
Sequence of Integrin beta-1 (Homo sapiens) + Integrin alpha-4 (Homo sapiens) (P13612 whole entry, looked up): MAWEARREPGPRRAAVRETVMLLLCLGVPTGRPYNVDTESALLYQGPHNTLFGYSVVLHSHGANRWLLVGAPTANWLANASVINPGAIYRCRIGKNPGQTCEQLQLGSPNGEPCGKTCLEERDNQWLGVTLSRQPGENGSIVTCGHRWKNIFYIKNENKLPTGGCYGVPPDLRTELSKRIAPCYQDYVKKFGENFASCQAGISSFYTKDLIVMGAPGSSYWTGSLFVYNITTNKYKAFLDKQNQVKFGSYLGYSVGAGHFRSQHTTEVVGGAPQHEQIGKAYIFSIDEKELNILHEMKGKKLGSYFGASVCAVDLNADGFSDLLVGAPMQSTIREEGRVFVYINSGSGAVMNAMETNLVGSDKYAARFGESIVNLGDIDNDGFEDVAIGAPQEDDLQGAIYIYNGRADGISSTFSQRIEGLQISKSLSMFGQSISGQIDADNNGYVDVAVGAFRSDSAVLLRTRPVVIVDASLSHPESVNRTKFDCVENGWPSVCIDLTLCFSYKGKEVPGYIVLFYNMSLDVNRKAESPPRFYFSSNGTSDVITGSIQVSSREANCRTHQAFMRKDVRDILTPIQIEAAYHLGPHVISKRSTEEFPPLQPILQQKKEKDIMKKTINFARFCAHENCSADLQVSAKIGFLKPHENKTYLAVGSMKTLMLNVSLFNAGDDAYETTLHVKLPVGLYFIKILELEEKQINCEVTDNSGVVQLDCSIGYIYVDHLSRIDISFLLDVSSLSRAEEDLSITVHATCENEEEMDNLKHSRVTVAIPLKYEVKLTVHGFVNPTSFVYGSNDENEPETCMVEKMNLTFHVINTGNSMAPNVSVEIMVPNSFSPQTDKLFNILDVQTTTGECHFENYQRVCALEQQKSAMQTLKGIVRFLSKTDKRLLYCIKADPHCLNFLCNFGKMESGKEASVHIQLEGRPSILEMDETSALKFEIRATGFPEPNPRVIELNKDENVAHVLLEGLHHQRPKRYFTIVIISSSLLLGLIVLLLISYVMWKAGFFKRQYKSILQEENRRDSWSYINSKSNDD

As to `CCOc1cccc(N2C(=O)CC(N(CCc3ccc(OC)c(OC)c3)C(=O)CC)C2=O)c1` (stereo not given), in [1], the percent of DMSO control GFP is 101% (inactive). Further, the GFP response vs DMSO in test [2] was 105% (inactive); in [4] it was 98.4% (inactive). The percent response of DMSO control in test [3] is 104% (inactive). The GFP response, % of DMSO in test [5] is 100% (inactive). The molecule further yielded a double positive events in test [6] of 59.7%. In test [6], the vesicle binding response was 184% (inactive). The inhibition in [7] is 0% (inactive); in test [10], 27.3% (inactive); in test [14] it was 5% (inactive). For the same molecule, the superoxide response (% of plate) in test [8] was 94% (inactive). Besides, the aptamer binding inhibition in test [9] is 2% (inactive). In addition, the response in test [11] is -1.88% (inactive). For the same molecule, the binding (% of control) in test [12] was 100% (inactive). Moreover, in [13], the efflux inhibition (fraction of control) is -0.2 (inactive). In [15], the differentiation response is -18% (inactive).

As to `CC[n+]1c(C)sc2cc(C)ccc21`, in [1], the percent of DMSO control GFP was 96.4% (inactive). Besides, the results for the GFP response vs DMSO in test [2] and in test [4] were 103% (inactive) and 116% (inactive), respectively. Moreover, in [3], the percent response of DMSO control was 87.1% (inactive). Besides, the GFP response, % of DMSO in test [5] is 95.4% (inactive). The double positive events in [6] turned out to be 50%. The vesicle binding response in test [6] was 138% (inactive). The inhibition in test [7] was -11.4% (inactive); in test [10], -14% (inactive); in [14], 15% (inactive). Also, the superoxide response (% of plate) in test [8] is 106% (inactive). The aptamer binding inhibition in test [9] was 6% (inactive). The response in test [11] is -1.58% (inactive). Besides, the binding (% of control) in test [12] is 102% (inactive). Further, the efflux inhibition (fraction of control) in test [13] was 0.44 (active). For the same molecule, in test [15], the differentiation response was -13.1% (inactive).

As to `CN1CCCC(OC(=O)c2ccc3c(c2)OCCO3)C1` (stereo not given), the percent of DMSO control GFP in test [1] was 101% (inactive). In addition, the GFP response vs DMSO is 106% (inactive) in [2] and 82.3% (inactive) in test [4]. Also, the percent response of DMSO control in [3] was 108% (inactive). The GFP response, % of DMSO in [5] was 96.3% (inactive). The same molecule came in with a double positive events in [6] of 58.8%. In addition, the vesicle binding response in test [6] was 175% (inactive). For the same molecule, the inhibition in [7] was -8.64% (inactive); in [10], 2.71% (inactive); in test [14], 8% (inactive). The superoxide response (% of plate) in test [8] was 100% (inactive). Also, the aptamer binding inhibition in [9] was 0% (inactive). In [11], the response was -2.88% (inactive). Besides, in [12], the binding (% of control) was 96% (inactive). The efflux inhibition (fraction of control) in test [13] was 0.41 (inactive). Also, the differentiation response in test [15] is 1.41% (inactive).

With `CCN(CC)Cc1c[nH]c2c(C(=O)OC)cccc12`, the percent of DMSO control GFP in [1] was 98.8% (inactive). The values for the GFP response vs DMSO in test [2] and in test [4] were 104% (inactive) and 102% (inactive), respectively. In test [3], the percent response of DMSO control was 105% (inactive). Also, the GFP response, % of DMSO in [5] is 99.1% (inactive). The same molecule came in with a double positive events in test [6] of 60.2%. Moreover, in test [6], the vesicle binding response is 183% (inactive). Further, the inhibition in test [7] was 10% (inactive); in test [10], 12.3% (inactive); in test [14] it was 7% (inactive). In [8], the superoxide response (% of plate) was 98.4% (inactive). Besides, the aptamer binding inhibition in test [9] was 0% (inactive). Besides, in [11], the response is -5.36% (inactive). Moreover, in test [12], the binding (% of control) is 105% (inactive). Further, in test [13], the efflux inhibition (fraction of control) was -0.28 (inactive). Moreover, the differentiation response in test [15] is -24.4% (inactive).

Regarding `COC(=O)c1[nH]c2ccccc2c1NC(=O)CN1CCN(C/C=C/c2ccccc2)CC1`, the percent of DMSO control GFP in [1] was 108% (inactive). The GFP response vs DMSO in test [2] is 106% (inactive); in test [4], 88.3% (inactive). In [3], the percent response of DMSO control is 99.8% (inactive). Besides, the GFP response, % of DMSO in test [5] was 96.1% (inactive). This molecule also displayed a double positive events in [6] of 55.6%. Further, in test [6], the vesicle binding response is 154% (inactive). Also, the inhibition is -42.2% (inactive) in test [7], 3.15% (inactive) in [10] and 8% (inactive) in [14]. Moreover, the superoxide response (% of plate) in test [8] is 98% (inactive). Further, in test [9], the aptamer binding inhibition was 0% (inactive). In test [11], the response is 3.35% (inactive). Further, in test [12], the binding (% of control) is 108% (inactive). In addition, the efflux inhibition (fraction of control) in test [13] was 0.25 (inactive). The differentiation response in test [15] is -13.1% (inactive).

These data come from PubChem BioAssay.
